# Test results as given in the supplement of paper PMC10037445.
# Whole data set: some 2,900 compounds, median “IRF Lucia reporter activity, fold change vs agonist alone” near 0.9, cut for the highest 2% near 2.8. The sample holds the highest values, similar compounds and a random draw of the others, so the mix is not that of the screen.
# How the values were obtained:
# RAW-Dual [1] = assay: IRF Lucia reporter activity, fold change vs agonist alone; cytotoxicity flag (confluency mask): cytotoxic (confluency <70% of control); higher = enhanced IRF activity
# Outline: (§1)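 Cytotoxic wells were those whose IncuCyte confluency was below 70% of agonist controls in both mask sets. The cells were RAW-Dual macrophages at 50,000 cells/well in DMEM on 384-well plates, dosed with 50 nL of library stock by pin tool, stimulated with a PRR agonist 1 h later, and kept at 37 °C, 5% CO2 for 20 hours. IRF and NF-κB reporter activity, as fold change over agonist-alone wells, came from supernatant read by QuantiLuc luminescence and QuantiBlue absorbance, respectively.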
# RAW-Dual [2] = assay: IRF Lucia reporter activity, fold change vs agonist alone; higher = enhanced IRF activity; details: agonist: MPLA (TLR4) […]
# Outline: as §1
# RAW-Dual [3] = assay: IRF Lucia reporter activity, fold change vs agonist alone; cytotoxicity flag (confluency mask): not cytotoxic; higher = enhanced IRF activity
# Outline: as §1
# [4] = agonist: 3'3'-cGAMP (STING) 10 ug/mL
# [5] = library stock concentration (final ~1000-fold dilution): 10 mM, cytotoxicity flag (confluency mask): cytotoxic (confluency <70% of control)
# [6] = library stock concentration (final ~1000-fold dilution): 10 mM, cytotoxicity flag (confluency mask): not cytotoxic
structure (smiles),measurement,setting,value
CS(=O)(=O)O.CS(=O)(=O)O.Cc1ccc(C(=O)Nc2ccc(CN3CCN(C)CC3)c(C(F)(F)F)c2)cc1C#Cc1cnc2[nH]ncc2c1 (library stock concentration (final ~1000-fold dilution): 10 mM),IRF Lucia reporter activity,RAW-Dual [1]; [4],0.00912
same,IRF Lucia reporter activity,RAW-Dual [1]; agonist: LPS (TLR4) 0.1 ug/mL,0.0192
CS(=O)(=O)O.CS(=O)(=O)O.Cc1ccc(C(=O)Nc2ccc(CN3CCN(C)CC3)c(C(F)(F)F)c2)cc1C#Cc1cnc2[nH]ncc2c1,IRF Lucia reporter activity,RAW-Dual [2]; [5],0.0201
COc1ccc(-c2cc3c(C)nc(N)nc3n(C3CCC(OCCO)CC3)c2=O)cn1 (stereo unspecified) (library stock concentration (final ~1000-fold dilution): 10 mM),IRF Lucia reporter activity,RAW-Dual [1]; [4],0.282
same,IRF Lucia reporter activity,RAW-Dual [1]; agonist: LPS (TLR4) 0.1 ug/mL,0.508
COc1ccc(-c2cc3c(C)nc(N)nc3n(C3CCC(OCCO)CC3)c2=O)cn1 (stereo unspecified),IRF Lucia reporter activity,RAW-Dual [2]; [5],0.387
CCOC(=O)c1cnc2ccc(-c3cncc(NS(=O)(=O)c4ccccc4)c3)cn12 (library stock concentration (final ~1000-fold dilution): 10 mM),IRF Lucia reporter activity,RAW-Dual [1]; [4],0.284
same,IRF Lucia reporter activity,RAW-Dual [1]; agonist: LPS (TLR4) 0.1 ug/mL,4.78
Nc1nc2cc(-c3ccc4ncc(C(=O)N5CCOCC5)n4c3)ccc2o1 (library stock concentration (final ~1000-fold dilution): 10 mM),IRF Lucia reporter activity,RAW-Dual [3]; [4],0.343
same,IRF Lucia reporter activity,RAW-Dual [3]; agonist: LPS (TLR4) 0.1 ug/mL,1.04
CCOC(=O)c1cnc2ccc(-c3cncc(NS(=O)(=O)c4ccccc4)c3)cn12,IRF Lucia reporter activity,RAW-Dual [2]; [5],4.46
COCCNCCc1cccc(Nc2ncc3c(n2)-c2ccccc2C(c2ccccc2F)C3)c1 (stereo unspecified) (library stock concentration (final ~1000-fold dilution): 10 mM),IRF Lucia reporter activity,RAW-Dual [1]; [4],0.0166
same,IRF Lucia reporter activity,RAW-Dual [1]; agonist: LPS (TLR4) 0.1 ug/mL,0.159
CN1CCC(c2c(O)cc(O)c3c(=O)cc(-c4ccccc4Cl)oc23)C1CO.Cl (stereo unspecified) (library stock concentration (final ~1000-fold dilution): 10 mM),IRF Lucia reporter activity,RAW-Dual [1]; [4],0.00862
same,IRF Lucia reporter activity,RAW-Dual [1]; agonist: LPS (TLR4) 0.1 ug/mL,0.0242
CN(CC1COCCO1)S(=O)(=O)Nc1ccc2ccc3ncc(-c4cnn(C)c4)cc3c(=O)c2c1 (stereo unspecified) (library stock concentration (final ~1000-fold dilution): 10 mM),IRF Lucia reporter activity,RAW-Dual [3]; [4],0.306
same,IRF Lucia reporter activity,RAW-Dual [3]; agonist: LPS (TLR4) 0.1 ug/mL,0.736
CN(CC1COCCO1)S(=O)(=O)Nc1ccc2ccc3ncc(-c4cnn(C)c4)cc3c(=O)c2c1 (stereo unspecified),IRF Lucia reporter activity,RAW-Dual [2]; [6],0.63
COC(=O)C1=COC(OC2OC(CO)C(O)C(O)C2O)C2C1CC(O)C2C (stereo unspecified) (library stock concentration (final ~1000-fold dilution): 10 mM),IRF Lucia reporter activity,RAW-Dual [3]; [4],1.08
same,IRF Lucia reporter activity,RAW-Dual [3]; agonist: LPS (TLR4) 0.1 ug/mL,1.3
COC(=O)C1=COC(OC2OC(CO)C(O)C(O)C2O)C2C1CC(O)C2C (stereo unspecified),IRF Lucia reporter activity,RAW-Dual [2]; [6],1.12
CCCc1cc(C)[nH]c(=O)c1CNC(=O)c1cc(-c2ccc(N3CCN(C)CC3)nc2)nc2c1cnn2C(C)C (library stock concentration (final ~1000-fold dilution): 10 mM),IRF Lucia reporter activity,RAW-Dual [3]; [4],0.763
same,IRF Lucia reporter activity,RAW-Dual [3]; agonist: LPS (TLR4) 0.1 ug/mL,1.35
CCN(C)S(=O)(=O)Nc1ccc(F)c(C(=O)c2c[nH]c3ncc(-c4cnc(C5CC5)nc4)cc23)c1F (library stock concentration (final ~1000-fold dilution): 10 mM),IRF Lucia reporter activity,RAW-Dual [3]; [4],0.0563
same,IRF Lucia reporter activity,RAW-Dual [3]; agonist: LPS (TLR4) 0.1 ug/mL,0.409
Cc1ccc2c(=O)c3cccc(CC(=O)O)c3oc2c1C,IRF Lucia reporter activity,RAW-Dual [2]; [6],0.965
Cc1ccc2c(=O)c3cccc(CC(=O)O)c3oc2c1C (library stock concentration (final ~1000-fold dilution): 10 mM),IRF Lucia reporter activity,RAW-Dual [3]; [4],1.08
same,IRF Lucia reporter activity,RAW-Dual [3]; agonist: LPS (TLR4) 0.1 ug/mL,6.08
Cc1c(-c2ccccc2)oc2c(C(=O)OCCN3CCCCC3)cccc2c1=O.Cl,IRF Lucia reporter activity,"RAW-Dual [2]; library stock concentration (final ~1000-fold dilution): 10 mM water, cytotoxicity flag (confluency mask): not cytotoxic",1.29
Cc1c(-c2ccccc2)oc2c(C(=O)OCCN3CCCCC3)cccc2c1=O.Cl (library stock concentration (final ~1000-fold dilution): 10 mM water),IRF Lucia reporter activity,RAW-Dual [3]; [4],1.09
same,IRF Lucia reporter activity,RAW-Dual [3]; agonist: LPS (TLR4) 0.1 ug/mL,0.892
CCC(=O)N1CCC(Nc2ncnc3c2CN(c2cnc(OC)c(C(F)(F)F)c2)CC3)C1 (stereo unspecified) (library stock concentration (final ~1000-fold dilution): 10 mM),IRF Lucia reporter activity,RAW-Dual [3]; [4],0.908
same,IRF Lucia reporter activity,RAW-Dual [3]; agonist: LPS (TLR4) 0.1 ug/mL,0.847
CCC1(O)C(=O)OCc2c1cc1n(c2=O)Cc2cc3cc(O)ccc3nc2-1 (stereo unspecified) (library stock concentration (final ~1000-fold dilution): 10 mM),IRF Lucia reporter activity,RAW-Dual [3]; [4],0.975
same,IRF Lucia reporter activity,RAW-Dual [3]; agonist: LPS (TLR4) 0.1 ug/mL,0.604
same,IRF Lucia reporter activity,RAW-Dual [1]; [4],2.36
same,IRF Lucia reporter activity,RAW-Dual [1]; agonist: LPS (TLR4) 0.1 ug/mL,1.76
CCC1(O)C(=O)OCc2c1cc1n(c2=O)Cc2cc3c(CN(C)C)c(O)ccc3nc2-1.Cl (stereo unspecified),IRF Lucia reporter activity,RAW-Dual [2]; [5],3.1
CCc1c2c(nc3ccc(OC(=O)N4CCC(N5CCCCC5)CC4)cc13)-c1cc3c(c(=O)n1C2)COC(=O)C3(O)CC.Cl.O.O.O (stereo unspecified) (library stock concentration (final ~1000-fold dilution): 10 mM),IRF Lucia reporter activity,RAW-Dual [3]; [4],0.87
same,IRF Lucia reporter activity,RAW-Dual [3]; agonist: LPS (TLR4) 0.1 ug/mL,1.1
CCc1c2c(nc3ccc(O)cc13)-c1cc3c(c(=O)n1C2)COC(=O)C3(O)CC (stereo unspecified) (library stock concentration (final ~1000-fold dilution): 10 mM),IRF Lucia reporter activity,RAW-Dual [3]; [4],1.24
same,IRF Lucia reporter activity,RAW-Dual [3]; agonist: LPS (TLR4) 0.1 ug/mL,1.29
CCC1(O)C(=O)OCc2c1cc1n(c2=O)Cc2cc3c(CN(C)C)c(O)ccc3nc2-1.Cl (stereo unspecified) (library stock concentration (final ~1000-fold dilution): 10 mM),IRF Lucia reporter activity,RAW-Dual [1]; [4],2.13
same,IRF Lucia reporter activity,RAW-Dual [1]; agonist: LPS (TLR4) 0.1 ug/mL,2.49
CCc1c2c(nc3ccc(OC(=O)N4CCC(N5CCCCC5)CC4)cc13)-c1cc3c(c(=O)n1C2)COC(=O)C3(O)CC.Cl.O.O.O (stereo unspecified),IRF Lucia reporter activity,RAW-Dual [2]; [6],1.15
CCC1(O)C(=O)OCc2c1cc1n(c2=O)Cc2cc3cc(O)ccc3nc2-1 (stereo unspecified),IRF Lucia reporter activity,RAW-Dual [2]; [5],2.58
same,IRF Lucia reporter activity,RAW-Dual [2]; [6],1.03
CCc1c2c(nc3ccc(O)cc13)-c1cc3c(c(=O)n1C2)COC(=O)C3(O)CC (stereo unspecified),IRF Lucia reporter activity,RAW-Dual [2]; [6],1.65
CCC1(O)C(=O)OCc2c1cc1n(c2=O)Cc2cc3c(CN(C)C)c(O)ccc3nc2-1 (stereo unspecified) (library stock concentration (final ~1000-fold dilution): 10 mM),IRF Lucia reporter activity,RAW-Dual [3]; [4],2.77
same,IRF Lucia reporter activity,RAW-Dual [3]; agonist: LPS (TLR4) 0.1 ug/mL,3.25
COc1ccc2cc1Oc1ccc(cc1)CC1c3cc(c(OC)cc3CCN1C)Oc1c(OC)c(OC)cc3c1C(C2)N(C)CC3 (stereo unspecified),IRF Lucia reporter activity,RAW-Dual [2]; [6],1.07
COc1ccc2cc1Oc1ccc(cc1)CC1c3cc(c(OC)cc3CCN1C)Oc1c(OC)c(OC)cc3c1C(C2)N(C)CC3 (stereo unspecified) (library stock concentration (final ~1000-fold dilution): 10 mM),IRF Lucia reporter activity,RAW-Dual [3]; [4],1.01
same,IRF Lucia reporter activity,RAW-Dual [3]; agonist: LPS (TLR4) 0.1 ug/mL,0.352
Cn1c(=O)cc(N2CCCC(N)C2)n(Cc2cc(F)ccc2C#N)c1=O.O=C(O)CCC(=O)O (stereo unspecified),IRF Lucia reporter activity,RAW-Dual [2]; [6],1.13
Cn1c(=O)cc(N2CCCC(N)C2)n(Cc2cc(F)ccc2C#N)c1=O.O=C(O)CCC(=O)O (stereo unspecified) (library stock concentration (final ~1000-fold dilution): 10 mM),IRF Lucia reporter activity,RAW-Dual [3]; [4],1.04
same,IRF Lucia reporter activity,RAW-Dual [3]; agonist: LPS (TLR4) 0.1 ug/mL,1.26
